Source: PubChem BioAssay (NCATS)
“And” between values parts separate entries of the source, which are not always exact repeats. Equal entries are not always repeated. Inconclusive results are not listed. Entries that show only a call come without a potency. Values without a mark were called inactive. The source made the active and inactive calls. The call rests on the fitted dose curve; in most records, active means well fitted curve in the direction sought with a large enough effect; inconclusive means small, poorly fitted or top-dose-only effect, or another doubt; inactive means no such curve, though single readings can be large; an effect the other way counts as inactive or inconclusive.

How the values were obtained:
[1] = Quantitative highthroughput screen to assess conditional lethalithy of NOMO1 cells grown in RPMI1640 with untreated serum (RPMI+s) (AID 1963876); further: nearly all actives have a fitted effect of over 35% in size
In short: (§1)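 Each medium arm—HPLM with 10% dialyzed FBS, or RPMI1640 with 5 mM glucose and 10% untreated or dialyzed FBS—was screened against an 11-point, 3-fold compound titration for 48 h at 37 °C, with CellTiter-Glo luminescence as endpoint.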

[2] = Quantitative highthroughput screen to assess conditional lethalithy of NOMO1 cells grown in RPMI1640 with dialyzed fetal bovine serum (RPMI+ds) (AID 1963877); further: nearly all actives have a fitted effect of over 30% in size; on viability: series mostly up to about 46 µM
In short: as §1

[3] = Quantitative highthroughput screen to assess conditional lethalithy of NOMO1 cells grown in Human Plasma-Like Medium with dialyzed fetal bovine serum (HPLM+ds) (AID 1963878); further: nearly all actives have a fitted effect of over 35% in size
In short: as §1

[4] = Quantitative highthroughput screen to assess conditional lethalithy of P12 Ichikawa cells grown in Human Plasma-Like Medium with dialyzed fetal bovine serum (HPLM+ds) (AID 1963879); conditions: Potency: viability; further: nearly all actives have a fitted effect of over 35% in size; on viability: series mostly up to about 46 µM
In short: as §1

[5] = Quantitative highthroughput screen to assess conditional lethalithy of SEM cells grown in Human Plasma-Like Medium with dialyzed fetal bovine serum (HPLM+ds) (AID 1963882); further: nearly all actives have a fitted effect of over 35% in size; on viability: series mostly up to about 46 µM
In short: as §1

[6] = Quantitative highthroughput screen to assess conditional lethalithy of P12 Ichikawa cells grown in RPMI1640 with untreated serum (RPMI+s) (AID 1963881); conditions: Potency: viability; further: nearly all actives have a fitted effect of over 35% in size; on viability: series mostly up to about 46 µM
In short: as §1

[7] = Quantitative highthroughput screen to assess conditional lethalithy of SEM cells grown in RPMI1640 with unreated serum (RPMI+s) (AID 1963883); further: nearly all actives have a fitted effect of over 35% in size
In short: as §1

[8] = Quantitative highthroughput screen to assess conditional lethalithy of SEM cells grown in RPMI1640 with dialyzed fetal bovine serum (RPMI+ds) (AID 1963884); further: nearly all actives have a fitted effect of over 35% in size; on viability: series mostly up to about 46 µM
In short: as §1

[9] = Cellular viability qHTS for adrenocortical cancer (ACC) cell line SW-13 (AID 1963989); conditions: SW-13 ACC cells viability, CellTiter-Glo, 48 h; activity (max response): stronger effect = lower value; further: nearly all actives have a fitted effect of over 65% in size;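 on activity (max response): cells grown in serum-free medium with ITS supplement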
In short: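 Compound titrations (up to 46 uM final, in DMSO) were applied to SW-13 cells for 48 h at 37C/5% CO2. Reading used CellTiter-Glo after 20 min at room temperature; fitted curves yielded IC50 and efficacy.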

[10] = Cellular viability qHTS for adrenocortical cancer (ACC) cell line NCI-H295R (AID 1963990); further: nearly all actives have a fitted effect of over 60% in size
In short: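 Readout: CellTiter-Glo luminescence, 20 min RT. Exposure: 48 h, 37C/5% CO2. Cells: NCI-H295R, ITS-DMEM serum-free. Range: up to 46 uM. Analysis: 4PL fit, IC50 plus efficacy.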

[11] = Quantitative highthroughput screen to assess conditional lethalithy of P12 Ichikawa cells grown in RPMI1640 with dialyzed fetal bovine serum (RPMI+ds) (AID 1963880); conditions: Potency: P12-Ichikawa viability; further: nearly all actives have a fitted effect of over 35% in size
In short: as §1
Potency means the concentration at half of the fitted maximal effect.

| Structure (SMILES) | Potency [1] | Potency [2] | Potency [3] | Potency [4] | Potency [5] | Potency [6] | Potency [7] | Potency [8] | activity (max response) [9] | Potency [10] | Potency [11] | Potency [9] |
| --- | --- | --- | --- | --- | --- | --- | --- | --- | --- | --- | --- | --- |
| CCn1c(-c2nonc2N)nc2cnc(Oc3cccc(NC(=O)c4ccc(OCCN5CCOCC5)cc4)c3)cc21 | 5.9 µM (active) | 1.18 µM (active) | inactive | 9.35 µM (active) | 13.2 µM (active) |  |  |  |  |  |  |  |
| COc1ccc(-n2c(C)c([N+](=O)[O-])c3ccc(O)cc32)cc1 | inactive | inactive | inactive | inactive | inactive | inactive | inactive | inactive | 3.14% | inactive |  |  |
| N[C@H](CSC(c1ccccc1)(c1ccccc1)c1ccccc1)C(=O)O | inactive | inactive | inactive | inactive | 16.6 µM (active) |  |  | 13.2 µM (active) | -17.5% | inactive | inactive |  |
| O=c1c(O)c(-c2ccc(O)cc2)oc2cc(O)cc(O)c12 | inactive | inactive | inactive | inactive | inactive |  |  |  | -9.76% | inactive | inactive |  |
| COc1ccc2c3c1OC1C[C@@H](O)C=C[C@@]31CCN(C)C2 (some centres undefined) | inactive | inactive | inactive | inactive | inactive |  |  | inactive |  |  | inactive |  |
| O=[N+]([O-])c1cn2c(n1)OC[C@@H](OCc1ccc(OC(F)(F)F)cc1)C2 | inactive | inactive | inactive | inactive | inactive |  | inactive | inactive |  | inactive | inactive |  |
| CC=CC(=O)N(CC)c1ccccc1C | inactive | inactive | inactive | inactive | inactive |  |  | inactive |  |  | inactive |  |
| CC(NCc1ccc2c(c1)nc(NC(=O)c1ccc(-c3cn[nH]c3)s1)n2CC(C)(C)O)C(C)(C)C (centres undefined) | 2.64 µM (active) | 2.64 µM (active) | 1.48 µM (active) | 2.35 µM (active) | 0.0264 µM (active) |  |  | 0.0187 µM (active) |  |  | 2.64 µM (active) |  |
| O=C1NC(=O)C(=Cc2ccc(-c3ccc(F)cc3O)o2)S1 | inactive | 10.5 µM (active) | inactive | inactive | inactive | 6.62 µM (active) | inactive |  |  |  |  |  |
| C[C@]12CCC3c4ccc(O)cc4CCC3C1CCC2=O (some centres undefined) | inactive | inactive | inactive | inactive |  | inactive |  |  | -21% | inactive |  |  |
| CS(=O)(=O)c1ccc(C(=O)Nc2ccc(Cl)c(-c3ccccn3)c2)c(Cl)c1 | inactive | inactive | inactive | inactive | inactive |  |  | inactive |  | inactive | inactive |  |
| CS(=O)(=O)c1ccc(Oc2cc(F)cc(C#N)c2)c2c1[C@H](O)C(F)(F)C2 | inactive | inactive | inactive | inactive |  | inactive |  |  | 10.8% | inactive |  |  |
| Cn1cc(C=C2C(=O)Nc3cccnc32)c2ccccc21 | 7.43 µM (active) | 9.35 µM (active) | inactive | 9.35 µM (active) |  | 23.5 µM (active) |  |  |  |  |  |  |
| CC[C@]1(O)C[C@@H]2CN(CCc3c([nH]c4ccccc34)[C@@](C(=O)OC)(c3cc4c(cc3OC)N(C=O)[C@@H]3C45CCN4CC=C[C@](CC)([C@H]45)[C@@H](OC(C)=O)[C@]3(O)C(=O)OC)C2)C1 (some centres undefined) | inactive | inactive | inactive | inactive |  | inactive |  |  |  |  |  |  |
| CCCCCCOC(=O)N=C(N)c1ccc(NCc2nc3cc(C(=O)N(CCC(=O)OCC)c4ccccn4)ccc3n2C)cc1 | 26.4 µM (active) | 26.4 µM (active) | 20.9 µM (active) | inactive | inactive |  |  | inactive |  |  |  |  |
| CCC(=O)N[C@H]1CC[C@H](C(=O)N(C)c2ccc(-c3nc4ccccc4o3)cc2)C1 |  |  |  | inactive |  |  |  |  |  |  |  |  |
| CC(=O)OCC(=O)[C@@]12N=C(C)O[C@H]1C[C@H]1[C@@H]3CCC4=CC(=O)C=C[C@]4(C)[C@@H]3[C@@H](O)C[C@@]12C |  |  |  | 4.18 µM (active) |  |  |  |  |  |  |  |  |
| CC[C@H]1OC(=O)[C@H](C)[C@@H](O[C@H]2C[C@@](C)(OC)[C@@H](O)[C@H](C)O2)[C@H](C)[C@@H](O[C@@H]2O[C@H](C)C[C@H](N(C)C)[C@@H]2O)[C@](C)(OC)C[C@@H](C)C(=O)[C@H](C)[C@@H](O)[C@]1(C)O | inactive | inactive |  | inactive | inactive | inactive |  | inactive |  |  | inactive |  |
| CC(C)OC(=O)C(C(=O)OC(C)C)=C1SC=CS1 | inactive | inactive |  | inactive |  | inactive |  | inactive | -12.3% and 0.529% |  | inactive |  |
| CNC(=O)c1cc(COc2nnc(Nc3ccc(Cl)cc3)c3ccoc23)ccn1 | inactive | inactive |  | inactive | 16.6 µM (active) | inactive |  |  | -21.4% | 12.6 µM (active) | inactive |  |
| COC1=C(OC)C(=O)C(CC=C(C)CCC=C(C)CCC=C(C)CCC=C(C)CCC=C(C)CCC=C(C)CCC=C(C)CCC=C(C)CCC=C(C)CCC=C(C)C)=C(C)C1=O | inactive | inactive |  | inactive | inactive | inactive | inactive | inactive |  |  | inactive |  |
| Nc1ccn(C[C@@H](CO)OCP(=O)(O)O)c(=O)n1 | inactive | inactive |  | inactive | inactive | inactive |  | inactive |  |  | inactive |  |
| COc1cc2nc(-c3ccc(N4CCN(C)CC4)cc3)nc(NCCN3CCOCC3)c2cc1OC | 1.66 µM (active) | 0.743 µM (active) |  | 5.26 µM (active) | 0.166 µM (active) | 2.96 µM (active) | 0.469 µM (active) | 0.372 µM (active) |  | 3.55 µM (active) | 2.64 µM (active) | 17.8 µM (active) |
| CON=C(C(=O)N[C@@H]1C(=O)N2C(C(=O)O)=C(Cn3ccc(=N)n3CCO)CS[C@H]12)c1csc(N)n1 | inactive | inactive |  | inactive | inactive | inactive | inactive |  |  |  | inactive |  |
| CCOc1cc(C=C2C(=O)N(c3ccccc3)N=C2C)cc(Cl)c1OCC(=O)OC | inactive | inactive |  | inactive |  | inactive |  |  |  |  | inactive |  |
| Clc1ccc2c(N3CCN(CCCN4CCN(c5ccnc6cc(Cl)ccc56)CC4)CC3)ccnc2c1 | inactive | inactive | inactive |  |  |  | 7.24 µM (active) |  | -23.4% | inactive |  |  |
| CC(C)(O)[C@H]1CC[C@@](C)([C@H]2[C@@H](O)C[C@@]3(C)[C@@H]4C[C@H](O[C@@H]5O[C@H](CO)[C@@H](O)[C@H](O)[C@@H]5O)[C@H]5C(C)(C)[C@@H](O[C@@H]6OC[C@@H](O)[C@H](O)[C@@H]6O)CC[C@@]56C[C@@]46CC[C@]23C)O1 | inactive | inactive |  | inactive | inactive | inactive | inactive | inactive |  |  | inactive |  |
| Nc1ncn([C@@H]2O[C@H](CO)[C@@H](O)[C@@H]2O)c(=O)n1 | 16.6 µM (active) | 7.43 µM (active) | 16.6 µM (active) |  | 9.35 µM (active) |  | 10.5 µM (active) | 4.69 µM (active) |  |  |  |  |
| NC(=O)C1CCCc2c1[nH]c1ccc(Cl)cc21 (centres undefined) | 8.33 µM (active) | 8.33 µM (active) | 5.9 µM (active) |  |  |  | 5.26 µM (active) | 4.18 µM (active) | -13.4% | inactive |  |  |
| NC(=O)N1c2ccccc2CC(=O)c2ccccc21 | inactive | inactive |  | inactive | inactive | inactive | inactive | inactive | 10.8% |  | inactive |  |
